# Results: PubChem BioAssay AID651692 (Broad Institute, 2012)
# Measured potencies and affinities stand elsewhere. Unmarked numbers belong to inactive results.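 Rule for the calls: active = fitted half-maximal concentration for loss of cell signal no higher than twice the top valid tested concentration; inconclusive = flat curve at 30 to 70% inhibition, or poor fit; inactive = flat within 30%, signal rise, or potency above limit.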
# Experiment: cytotoxicity toward MDA-MB-231 breast cancer cells – cell-based, CellTiter-Glo luminescence, cherry-pick, cytotoxicity control for RAD54 inhibitor project, dose response (AID 651692);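 note: 0% = median of sample compound wells and -100% = staurosporine control wells; more negative values mean stronger loss of viable cell signal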
# Settings: MDA-MB-231 viability, 24 h; series mostly up to 26 µM; activity change, negative = growth inhibition: at the top concentration
row,SMILES,"activity change, negative = growth inhibition"
1,COc1ccc(-c2cc3nc(NCCN4CCCC4)n(C)c(=O)c3s2)cc1OC,4.91%
2,c1ccc2c(c1)[nH]c1c(N3CCN(C4CCCCC4)CC3)ncnc12,4.07%
3,CCOC(=O)C1C(=O)NC(N2CCN(c3ccccc3)CC2)=NC1c1ccco1 (stereo not given),-0.077%
4,Cc1cccc2c1-c1sc(C(=O)NCCCN3CCCC(C)C3)cc1CO2 (stereo not given),-13.9%
5,CN(C)CCSc1nc(N)c2c3c(sc2n1)CN(C)CC3,1.23%
6,CCN(CC)CCn1c2ccc(F)cc2c2nc(C)sc21,-4.17%
7,Cn1c(C(=O)NCCN2CCCCCC2)cc2c(=O)n(C)c3ccccc3c21,1.73%
8,CCN(CC)CC(=O)Nc1cc(N(C)C)nc2ccccc12,9.38%
9,COc1ccc(CCNc2c3ccccc3nc3ccccc23)cc1OC,-1.11%
10,CN1CCN(CCCNC(=O)c2cc3c(=O)oc4ccccc4c3s2)CC1,2.62%
11,CCN(CC)CCCNC(=O)c1ccc2c3n(nc2c1)-c1ccc(Cl)cc1CO3,9.21%
12,CCN1CCN(C(=S)Nc2ccc3nc(N4CCN(C)CC4)cc(C)c3c2)CC1,-0.729%
13,CN(C)CCCN(C(=O)c1ccc([N+](=O)[O-])o1)c1nc2cc3c(cc2s1)OCO3,10.8%
14,COc1ccc2cc3cc(C(=O)NCCCN4CCC(C)CC4)oc3nc2c1,10.5%
15,O=c1c2ccccc2sc2ccc(NCCCN3CCOCC3)cc12,2.06%
16,CCOC(=O)c1cnc2c(C)cc(Cl)cc2c1NCCCN1CCOCC1,13%
17,CCOc1cc2[nH]c(=O)n(Cc3ccc(C(=O)NCCCN4CCC(C)CC4)cc3)c(=O)c2cc1OCC,8.84%
18,CCCNc1nc2nc3ccccn3c(=O)c2cc1C(=O)NCCN1CCOCC1,8.92%
19,CCN(CC)CCN1CCN(c2cncc(-c3cccc(N)c3)n2)CC1,3.21%
20,Cn1c2ccccc2c(=O)c2cc(NCCCN3CCOCC3)ccc21,7.21%

row,SMILES,"activity change, negative = growth inhibition"
1,O=C(Nc1ccc2c(c1)OCO2)c1cc(-c2ccncc2)nc2ccccc12,-13.1%
2,CCOC(=O)c1cnc2c(ccc3ccccc32)c1NCCN(C)C,4.95%
3,c1cc2c3c(cccc3c1)C(N1CCCCC1)=N2,4.52%
4,CCCN(CCC)CCCNC(=S)Nc1ccc2nc(N3CCCC3)cc(C)c2c1,-3.41%
5,COc1ccc(OC)c(Nc2nc(NCCCN(C)C)nc(N)c2[N+](=O)[O-])c1,-2.82%
6,Cc1ccc(-c2nc(NCCN(C)C)c3ccccc3n2)cc1,1.78%
7,CN(C)C(CNC(=O)CCCN1C(=O)c2cccc3cccc(c23)C1=O)c1ccccc1 (stereo not given),13.8%
8,Oc1ccc(Nc2ccnc3cc(Cl)ccc23)cc1,-1.5%
9,N=c1c(C(=O)NCCN2CCOCC2)cc2c(=O)n3ccccc3nc2n1CCc1ccccc1,10.1%
10,COc1ccc2oc3cc(NCCN(C)C)ccc3c(=O)c2c1,4.37%
11,CCc1ccc2nc3nc(C)cc(C)c3c(N)c2c1,4.96%
12,CC(C)NC1CCC(Nc2ccnc3cc(Cl)ccc23)CC1 (stereo not given),2.57%
13,OCCN1CCN(c2ncnc3sc(-c4ccccc4)cc23)CC1,-7.09%
14,COc1ccccc1CNC(=O)c1cccs1,-3.64%
15,O=c1c2ccccc2oc2ccc(NCCCN3CCOCC3)cc12,9.85%
16,Cc1ccc(-c2nc(C(=O)NCCCN(C)C)cc3c2[nH]c2ccccc23)cc1,-18.9%
17,CCN1CCN(c2ccc(Nc3ccnc4ccccc34)cc2)CC1,-8.61%
18,CCN(CC)CCNC(=O)c1cc2cc3ccc(OC)cc3nc2o1,4.55%
19,CCN(CC)CCn1c2ccccc2c2nc3ccccc3nc21,1.86%
20,Cc1ccnc(SCC(=O)Nc2sc3c(c2C#N)CCC(C(C)(C)C)C3)n1 (stereo not given),2.74%
